About 8,800 targets were measured; listed, in parts, are those with a hit and a random draw of the rest. About 0.5% of all pairs of compound and target were hits.
Legend:
Test in all cases: log2 fold change, soluble protein after heating vs DMSO (PISA); higher = thermal stabilisation; K562 lysate, 10 uM; active = over 0.2 and 3.5 SD of the protein, either way, in both replicates (recomputed)
[1] = compound: CS(=O)(=O)CCNCc1ccc(-c2ccc3ncnc(Nc4ccc(OCc5cccc(F)c5)c(Cl)c4)c3c2)o1 [lapatinib]
Summary of the method: (§1)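 Log-two fold change in thermal stability relative to solvent controls is reported from duplicates. For each sample, crude K562 extract from dounce-homogenised pellets in PBS pH 7.4 with 1 mM MgCl2, at 1 mg/mL protein, was treated with 10 μM compound for 30 min. Aliquots heated for 3 min across 48°C-58°C were pooled, brought to 0.5% NP-40 at 4°C and cleared at 21,000xg for 90 min. The supernatant was quantified by TMTpro 16plex LC-MS/MS with channel sums equalised.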

[2] = compound: CS(=O)(=O)N1CCN(Cc2cc3nc(-c4cccc5[nH]ncc45)nc(N4CCOCC4)c3s2)CC1 [pictilisib]
Summary of the method: as §1

[3] = compound: C[C@@H](Oc1cc(-c2cnn(C3CCNCC3)c2)cnc1N)c1c(Cl)ccc(F)c1Cl [crizotinib]
Summary of the method: as §1

[4] = compound: C[C@H](C1=CC=C(C=C1)C(=O)NC2=C3C=CNC3=NC=C2)N
Summary of the method: as §1

[5] = compound: Cc1cc(Nc2cc(CN3CCOCC3)c3nc(C)c(Cc4ccc(Cl)cc4F)n3n2)n[nH]1 [gandotinib]
Summary of the method: as §1

[6] = compound: Cc1cc(Nc2cc(N3CCN(C)CC3)nc(Sc3ccc(NC(=O)C4CC4)cc3)n2)n[nH]1 [tozasertib]
Summary of the method: as §1

[7] = compound: Cc1ccc(-n2nc(C(C)(C)C)cc2NC(=O)Nc2ccc(OCCN3CCOCC3)c3ccccc23)cc1 [doramapimod]
Summary of the method: as §1

[8] = compound: Cc1ccc(NC(=O)c2ccc(CN3CC[C@H](N(C)C)C3)c(C(F)(F)F)c2)cc1Nc1nccc(-c2cncnc2)n1 [bafetinib]
Summary of the method: as §1

[9] = compound: Cc1cccc(CC(=O)N2CCc3c2ccc(-c2cn(C)c4ncnc(N)c24)c3F)n1
Summary of the method: as §1

[10] = compound: Cc1cn(-c2cc(NC(=O)c3ccc(C)c(Nc4nccc(-c5cccnc5)n4)c3)cc(C(F)(F)F)c2)cn1 [nilotinib]
Summary of the method: as §1

[11] = compound: Cc1nc(Nc2n[nH]c3c2CN(C(=O)N[C@H](CN(C)C)c2ccccc2)C3(C)C)c2sccc2n1
Summary of the method: as §1

[12] = compound: Cc1ncc(-c2ccnc(Nc3ccc(S(C)(=O)=O)cc3)n2)n1C(C)C
Summary of the method: as §1

[13] = compound: Cn1cc(CNCC2CCN(c3ncc(C(=O)NO)cn3)CC2)c2ccccc21 [quisinostat]
Summary of the method: as §1

[14] = compound: Cn1cncc1[C@@](N)(c1ccc(Cl)cc1)c1ccc2c(c1)c(-c1cccc(Cl)c1)cc(=O)n2C [tipifarnib]
Summary of the method: as §1

[15] = compound: NC(=O)Nc1cc(-c2cccc(F)c2)sc1C(=O)N[C@H]1CCCNC1
Summary of the method: as §1

[16] = compound: NC(=O)c1cnc(N[C@@H]2CCCC[C@@H]2N)nc1Nc1cccc(-n2nccn2)c1
Summary of the method: as §1

[17] = compound: C[C@H](Nc1ncnc2nc[nH]c12)c1cc2cccc(Cl)c2c(=O)n1-c1ccccc1 [duvelisib]
Summary of the method: as §1

[18] = compound: Cc1nc(Nc2ncc(C(=O)Nc3c(C)cccc3Cl)s2)cc(N2CCN(CCO)CC2)n1 [dasatinib]
Summary of the method: as §1

[19] = compound: Cn1cc(-c2ccc3c(c2)CCN3C(=O)Cc2cccc(C(F)(F)F)c2)c2c(N)ncnc21
Summary of the method: as §1

[20] = compound: NC1(c2ccc(-c3nc4ccn5c(=O)[nH]nc5c4cc3-c3ccccc3)cc2)CCC1
Summary of the method: as §1

Measured: log2 fold change

ACLY isoform 2 (UniProt P53396)
Chain of UniProt P53396 (P53396 whole entry, looked up): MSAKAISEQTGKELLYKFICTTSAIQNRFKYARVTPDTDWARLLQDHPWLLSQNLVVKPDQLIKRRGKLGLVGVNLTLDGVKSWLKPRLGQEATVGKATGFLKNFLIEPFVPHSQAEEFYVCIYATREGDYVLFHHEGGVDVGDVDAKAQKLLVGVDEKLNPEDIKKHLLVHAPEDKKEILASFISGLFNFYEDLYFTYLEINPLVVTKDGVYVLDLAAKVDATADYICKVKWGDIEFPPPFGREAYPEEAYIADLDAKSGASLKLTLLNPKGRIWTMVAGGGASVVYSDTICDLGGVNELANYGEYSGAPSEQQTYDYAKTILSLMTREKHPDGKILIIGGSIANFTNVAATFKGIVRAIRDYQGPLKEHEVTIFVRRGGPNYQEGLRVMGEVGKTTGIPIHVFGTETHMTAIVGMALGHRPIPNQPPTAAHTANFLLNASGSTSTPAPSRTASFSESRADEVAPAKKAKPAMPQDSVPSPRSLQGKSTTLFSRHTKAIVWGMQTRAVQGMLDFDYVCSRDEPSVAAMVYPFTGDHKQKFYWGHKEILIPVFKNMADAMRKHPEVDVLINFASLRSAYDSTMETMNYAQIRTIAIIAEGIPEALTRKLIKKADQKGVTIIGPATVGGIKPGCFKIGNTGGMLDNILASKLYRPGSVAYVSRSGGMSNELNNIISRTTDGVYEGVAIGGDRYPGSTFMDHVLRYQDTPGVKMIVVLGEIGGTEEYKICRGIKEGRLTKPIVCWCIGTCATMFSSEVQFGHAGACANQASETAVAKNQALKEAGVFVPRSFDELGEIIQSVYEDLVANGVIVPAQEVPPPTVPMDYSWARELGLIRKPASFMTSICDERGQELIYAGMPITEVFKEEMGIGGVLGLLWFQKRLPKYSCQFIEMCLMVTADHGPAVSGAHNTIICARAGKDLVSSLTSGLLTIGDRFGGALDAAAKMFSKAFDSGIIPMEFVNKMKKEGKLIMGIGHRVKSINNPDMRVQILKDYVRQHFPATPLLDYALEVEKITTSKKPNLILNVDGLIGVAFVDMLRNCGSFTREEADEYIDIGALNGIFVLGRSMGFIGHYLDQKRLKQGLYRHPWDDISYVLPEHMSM
active: [4] -0.423
inactive: [1] 0.012 | [2] -0.03 | [3] 0.078 | [5] 0.323 | [6] 0.055 | [7] -0.119 | [8] 0.004 | [9] 0.277 | [10] 0.08 | [11] 0.038 | [12] 0.191 | [13] 0.162 | [14] 0.02 | [15] -0.027 | [16] -0.062

ABI1 isoform 6 (UniProt Q8IZP0)
Chain of UniProt Q8IZP0 (Q8IZP0 whole entry, looked up): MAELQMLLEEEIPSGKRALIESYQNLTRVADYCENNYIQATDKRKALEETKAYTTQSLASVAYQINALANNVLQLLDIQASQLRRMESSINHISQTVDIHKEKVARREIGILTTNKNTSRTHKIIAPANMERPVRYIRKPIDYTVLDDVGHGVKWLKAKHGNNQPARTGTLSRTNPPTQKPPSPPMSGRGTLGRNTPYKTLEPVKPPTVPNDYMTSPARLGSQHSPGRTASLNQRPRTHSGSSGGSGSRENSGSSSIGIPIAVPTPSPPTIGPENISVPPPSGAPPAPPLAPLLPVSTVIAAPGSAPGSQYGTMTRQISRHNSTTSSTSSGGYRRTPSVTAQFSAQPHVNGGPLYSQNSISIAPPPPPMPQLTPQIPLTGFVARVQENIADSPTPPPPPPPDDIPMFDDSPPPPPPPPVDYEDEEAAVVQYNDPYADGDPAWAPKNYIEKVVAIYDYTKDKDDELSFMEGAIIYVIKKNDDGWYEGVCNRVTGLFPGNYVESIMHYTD
inactive: [1] 0.007 | [6] -0.061 | [16] 0.113

ALG13 isoform 2 (UniProt Q9NP73)
Chain of UniProt Q9NP73 (Q9NP73 whole entry, looked up): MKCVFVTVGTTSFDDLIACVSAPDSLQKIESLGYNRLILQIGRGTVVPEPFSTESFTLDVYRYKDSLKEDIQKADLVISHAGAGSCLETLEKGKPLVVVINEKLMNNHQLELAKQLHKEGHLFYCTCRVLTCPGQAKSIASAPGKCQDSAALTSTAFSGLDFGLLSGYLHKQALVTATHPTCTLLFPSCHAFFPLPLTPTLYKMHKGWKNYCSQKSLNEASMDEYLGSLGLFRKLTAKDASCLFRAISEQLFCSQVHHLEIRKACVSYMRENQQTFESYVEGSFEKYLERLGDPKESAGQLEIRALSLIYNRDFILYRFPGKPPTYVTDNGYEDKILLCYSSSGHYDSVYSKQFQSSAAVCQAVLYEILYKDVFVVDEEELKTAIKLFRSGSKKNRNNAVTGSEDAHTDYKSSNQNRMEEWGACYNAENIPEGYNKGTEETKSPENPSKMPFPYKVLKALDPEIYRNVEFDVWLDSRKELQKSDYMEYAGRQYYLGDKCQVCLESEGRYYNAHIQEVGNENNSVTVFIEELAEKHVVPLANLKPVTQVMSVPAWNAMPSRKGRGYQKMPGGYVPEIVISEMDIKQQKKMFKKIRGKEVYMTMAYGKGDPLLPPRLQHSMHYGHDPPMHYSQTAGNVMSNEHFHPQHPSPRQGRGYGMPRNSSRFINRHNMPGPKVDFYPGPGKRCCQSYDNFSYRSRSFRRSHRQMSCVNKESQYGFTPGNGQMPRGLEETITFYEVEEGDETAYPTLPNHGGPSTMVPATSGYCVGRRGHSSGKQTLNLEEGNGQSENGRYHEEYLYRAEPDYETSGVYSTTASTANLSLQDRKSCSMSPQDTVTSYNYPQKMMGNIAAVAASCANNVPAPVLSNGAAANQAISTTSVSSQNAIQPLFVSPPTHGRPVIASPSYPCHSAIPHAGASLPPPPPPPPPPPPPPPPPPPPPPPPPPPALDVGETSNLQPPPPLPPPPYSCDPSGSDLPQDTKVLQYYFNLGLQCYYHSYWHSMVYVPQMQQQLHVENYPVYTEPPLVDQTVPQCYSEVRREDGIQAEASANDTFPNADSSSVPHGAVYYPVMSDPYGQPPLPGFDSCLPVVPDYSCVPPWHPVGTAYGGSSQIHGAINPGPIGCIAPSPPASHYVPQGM
inactive: [4] 0.054 | [5] -0.088 | [9] 0.106 | [10] 0.142 | [11] -0.082 | [12] -0.066 | [14] 0.371

ALDH18A1 isoform 2 (UniProt P54886)
inactive: [3] 0.127 | [17] 0.088 | [7] -0.134 | [18] 0.089 | [19] 0.181 | [13] 0.397 | [15] -0.093

ANP32E isoform 3 (UniProt Q9BTT0)
active: [4] -0.843
inactive: [2] -0.012 | [5] 0.213 | [6] 0.165 | [8] -0.14 | [9] 0.439

ACAT1, A0A5F9ZHJ0
inactive: [4] -0.151 | [5] -0.075 | [9] 0.208 | [10] -0.176 | [11] 0.063 | [12] 0.024 | [14] 0.07

ADD1 isoform 4 (UniProt P35611)
Chain of UniProt P35611 (P35611 whole entry, looked up): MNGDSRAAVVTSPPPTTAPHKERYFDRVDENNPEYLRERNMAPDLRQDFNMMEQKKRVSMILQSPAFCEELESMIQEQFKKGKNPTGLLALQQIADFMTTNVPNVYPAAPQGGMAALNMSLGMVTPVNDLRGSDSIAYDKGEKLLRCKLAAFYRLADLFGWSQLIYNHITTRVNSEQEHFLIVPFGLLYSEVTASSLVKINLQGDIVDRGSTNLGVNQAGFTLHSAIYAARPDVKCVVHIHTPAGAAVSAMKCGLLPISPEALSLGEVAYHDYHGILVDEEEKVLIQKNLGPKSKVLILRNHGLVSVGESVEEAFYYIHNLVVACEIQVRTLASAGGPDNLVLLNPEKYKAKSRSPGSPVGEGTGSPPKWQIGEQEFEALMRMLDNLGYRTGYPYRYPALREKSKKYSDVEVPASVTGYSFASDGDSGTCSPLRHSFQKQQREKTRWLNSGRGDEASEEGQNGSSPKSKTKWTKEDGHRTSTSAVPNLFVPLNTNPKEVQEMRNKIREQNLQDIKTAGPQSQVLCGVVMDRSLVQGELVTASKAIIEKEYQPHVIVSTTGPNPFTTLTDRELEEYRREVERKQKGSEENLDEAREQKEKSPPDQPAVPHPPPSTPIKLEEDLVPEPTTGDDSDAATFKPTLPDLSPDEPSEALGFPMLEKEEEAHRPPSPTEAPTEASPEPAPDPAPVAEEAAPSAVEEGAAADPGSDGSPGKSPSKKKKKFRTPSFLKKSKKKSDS
inactive: [1] -0.006 | [2] -0.168 | [17] 0.029 | [5] 0.556 | [6] -0.044 | [8] 0.097 | [9] 0.563 | [18] -0.017 | [19] -0.075 | [16] -0.109 | [20] -0.274
active: [4] -0.745

ACVR1 (UniProt Q04771)
inactive: [2] 0.006 | [4] 0.103 | [17] -0.015 | [5] 0.643 | [8] 0.007 | [9] -0.294 | [10] -0.11 | [11] 0.013 | [18] 0.258 | [12] 0.476 | [19] -0.046 | [14] -0.309

ARHGEF2 (UniProt V9GYF0)
inactive: [1] -0.134 | [17] 0.11 | [6] 0.041 | [10] 0.029 | [11] -0.119 | [18] 0.02 | [12] -0.113 | [19] -0.139 | [14] -0.23 | [16] 0.117

AMDHD2 (UniProt Q9Y303)
inactive: [3] -0.056 | [4] 0.052 | [5] -0.015 | [7] 0.057 | [9] 0.065 | [13] -0.001 | [15] 0.048

AARS2 (UniProt Q5JTZ9)
Chain of UniProt Q5JTZ9 (Q5JTZ9 whole entry, looked up): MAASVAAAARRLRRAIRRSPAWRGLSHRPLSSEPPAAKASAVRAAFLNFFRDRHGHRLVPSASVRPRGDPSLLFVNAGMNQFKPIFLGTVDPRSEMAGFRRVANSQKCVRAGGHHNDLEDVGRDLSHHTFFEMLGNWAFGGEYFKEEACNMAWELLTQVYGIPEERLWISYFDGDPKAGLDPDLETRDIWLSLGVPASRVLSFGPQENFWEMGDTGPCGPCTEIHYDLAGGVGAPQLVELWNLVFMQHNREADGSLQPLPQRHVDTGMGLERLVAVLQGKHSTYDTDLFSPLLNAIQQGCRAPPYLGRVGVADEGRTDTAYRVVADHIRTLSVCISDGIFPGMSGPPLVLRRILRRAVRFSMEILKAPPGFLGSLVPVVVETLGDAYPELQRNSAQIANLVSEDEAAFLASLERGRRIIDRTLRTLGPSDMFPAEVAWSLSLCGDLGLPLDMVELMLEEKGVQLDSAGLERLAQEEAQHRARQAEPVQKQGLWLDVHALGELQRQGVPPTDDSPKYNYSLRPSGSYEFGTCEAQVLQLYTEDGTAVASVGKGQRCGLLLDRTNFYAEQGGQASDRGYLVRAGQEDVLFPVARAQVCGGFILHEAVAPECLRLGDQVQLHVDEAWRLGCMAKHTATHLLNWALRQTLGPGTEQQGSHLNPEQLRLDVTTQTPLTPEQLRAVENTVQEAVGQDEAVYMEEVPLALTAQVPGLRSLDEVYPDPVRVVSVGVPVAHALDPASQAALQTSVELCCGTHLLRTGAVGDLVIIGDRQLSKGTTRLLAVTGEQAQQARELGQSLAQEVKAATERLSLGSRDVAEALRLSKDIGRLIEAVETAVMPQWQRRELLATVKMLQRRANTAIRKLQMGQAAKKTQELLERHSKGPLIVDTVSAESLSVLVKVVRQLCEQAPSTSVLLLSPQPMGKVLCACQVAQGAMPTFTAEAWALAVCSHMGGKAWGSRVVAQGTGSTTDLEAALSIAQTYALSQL
inactive: [1] 0.007 | [2] 0.01 | [3] -0.046 | [4] 0.072 | [17] 0.012 | [5] -0.121 | [6] 0.039 | [7] 0.034 | [8] -0.041 | [9] 0.019 | [10] -0.046 | [11] 0.021 | [18] -0.018 | [12] -0.013 | [19] 0.062 | [13] -0.046 | [14] 0.023 | [15] 0.053 | [16] 0.016 | [20] -0.05

ALKBH1 (UniProt Q13686)
Chain of UniProt Q13686 (Q13686 whole entry, looked up): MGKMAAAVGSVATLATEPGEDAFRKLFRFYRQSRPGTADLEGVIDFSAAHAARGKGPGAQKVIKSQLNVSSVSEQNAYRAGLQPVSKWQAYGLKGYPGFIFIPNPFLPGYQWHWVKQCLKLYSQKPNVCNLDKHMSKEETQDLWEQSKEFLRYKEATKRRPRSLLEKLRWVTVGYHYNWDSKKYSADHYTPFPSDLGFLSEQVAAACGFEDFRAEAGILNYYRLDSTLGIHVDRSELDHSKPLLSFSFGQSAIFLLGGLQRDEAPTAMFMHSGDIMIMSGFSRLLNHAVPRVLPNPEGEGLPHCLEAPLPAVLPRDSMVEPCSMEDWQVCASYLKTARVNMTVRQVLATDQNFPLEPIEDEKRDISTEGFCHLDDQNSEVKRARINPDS
inactive: [4] -0.016 | [17] 0.014 | [5] 0 | [6] 0.09 | [9] 0.048 | [10] -0.087 | [11] -0.026 | [18] -0.249 | [12] -0.052 | [19] 0.007 | [14] 0.137 | [20] 0.116

ANXA2 (UniProt H0YL33)
inactive: [1] 0.026 | [2] -0.028 | [3] -0.048 | [4] 0.284 | [17] 0.044 | [5] -0.163 | [7] 0.017 | [8] 0.031 | [9] -0.054 | [10] -0.153 | [11] 0.008 | [18] -0.069 | [12] 0.074 | [19] 0.022 | [13] 0.134 | [14] 0.199 | [15] -0.196 | [16] -0.078 | [20] 0.089

— the supplement of paper PMC10849652
